Screens: PubChem BioAssay, several laboratories
Compounds with a hit are over-represented: about 1.5% of the library has one in this group of screens.
AI-2 QS mod – Vibrio harveyi AI-2 quorum sensing modulators, primary screen, JMH597 strain, luminescence/OD600 ratio | Vibrio harveyi JMH597 AI-2 luminescence/OD600 ratio, 9 h; active compounds read low; strain lacks LuxN and CqsS sensors; 0 = neutral-control median | activity change, % at 7.5 µM | 0.4% of 300,000 active | AID 2094, 2009; in the data active means activity change below about -75%, passing the limit was not always enough; inconclusive means no clear call, values can overlap the other calls;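 further: luminescence divided by OD600 gain over 9 h not by final OD600 alone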
sPLA2-III inh – human group III sPLA2 inhibitors, primary screen, biochemical, QFRET, BODIPY PC-A2 liposome substrate | Group 3 secretory phospholipase A2 (Homo sapiens), Q9NZ20 | QFRET BODIPY PC-A2 liposome hydrolysis, fluorescence | inhibition, % at 12.2 µM | 0.56% of 370,000 active | AID 743126, 2013;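 active means inhibition above mean plus 3 SD of compounds lying within the high and low control bounds, cut at about 19% in these data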
Target sequence (Q9NZ20 whole entry, looked up): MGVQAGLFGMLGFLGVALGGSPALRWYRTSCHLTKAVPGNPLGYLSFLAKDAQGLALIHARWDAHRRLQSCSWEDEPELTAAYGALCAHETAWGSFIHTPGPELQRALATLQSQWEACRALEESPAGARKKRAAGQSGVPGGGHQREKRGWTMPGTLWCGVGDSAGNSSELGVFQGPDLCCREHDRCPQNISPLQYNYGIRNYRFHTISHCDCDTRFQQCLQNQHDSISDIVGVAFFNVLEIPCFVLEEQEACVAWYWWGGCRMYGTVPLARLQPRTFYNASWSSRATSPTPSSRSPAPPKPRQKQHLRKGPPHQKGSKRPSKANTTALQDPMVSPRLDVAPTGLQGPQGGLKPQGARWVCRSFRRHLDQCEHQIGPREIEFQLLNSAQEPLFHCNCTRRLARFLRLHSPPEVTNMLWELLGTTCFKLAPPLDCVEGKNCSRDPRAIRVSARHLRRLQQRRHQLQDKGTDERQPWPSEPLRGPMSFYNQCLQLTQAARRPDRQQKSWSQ
ARNT-TACC3 inh – disruptors of ARNT/TACC3 protein interaction, primary screen, biochemical, AlphaScreen, single concentration; inhibition, % at 9.99 µM; AlphaScreen His-ARNT PAS-B/GST-TACC3 binding, luminescence; TACC3 fragment carries E629A point mutation; 0.66% of 390,000 active;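 active means mean inhibition of replicates at least 50% and at least half of replicates each reaching 50%; inconclusive means half or more replicates reach 50% but mean below 50%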
Rin1 Abl inh – inhibitors of Rin1-Abl protein binding, primary screen, biochemical, TR-FRET; Tyrosine-protein kinase ABL1 (Homo sapiens) + Ras and Rab interactor 1 (Homo sapiens), …; inhibition, % at 7.35 µM; 0.4% of 360,000 active; in the data active means inhibition above about 5%, passing the limit was not always enough
Rin1 Abl conf – Rin1-Abl binding inhibitor retest, confirmation, biochemical, TR-FRET. shares compounds with Rin1 Abl inh. purified proteins. inhibition, % at 7.35 µM. 49% of 1,300 active; in the data active means inhibition above about 6.5%
GFP quench-1 – GFP fluorescence inhibitors and quenchers, artefact control for Rin1-Abl interaction inhibitor project, biochemical. shares compounds with Rin1 Abl inh. inhibitors/quenchers counterscreen. inhibition, % at 6.75 µM. 8.5% of 1,300 active. AID 602125, 2011; in the data active means inhibition above about 6.5%;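 further: ABL1-eGFP fusion protein alone without its partner RIN1-SBP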
GFP quench dose – GFP fluorescence inhibitors and quenchers, dose response, artefact control for Rin1-Abl interaction inhibitor project, biochemical. AID 602182, 2012. shares compounds with Rin1 Abl inh. 230 tested, under 10 active. GFP fluorescence interference/quenching counterscreen. IC50, µM;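 further: ABL1-eGFP fusion protein alone without its RIN1 binding partner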
GFP quench-2 – GFP fluorescence inhibitors and quenchers, late-stage follow-up, artefact control for Rin1-Abl interaction inhibitor project, biochemical, dose response. GFP fluorescence quenching counterscreen. 25 tested, under 10 active. AID 602397, 2012. shares compounds with Rin1 Abl inh. IC50, µM
Of the large screens only hits and unclear results are named; the others gave an inactive call (follow-up assays come after a bar, where shown). Unless noted, how the calls were made is not given here.

COc1ccccc1/C=C/CN1CCC(Oc2ccc(C(=O)N3CCCCC3)cc2)CC1	Rin1 Abl inh 10.4 | Rin1 Abl conf 8.4 | GFP quench-1 inactive
COc1ccc(C(=O)NNC(=S)NC(=O)c2cccnc2)cc1	AI-2 QS mod inconclusive
Cc1ccc(C(=O)N2CC(C)CC(C)C2)cc1NC1=NC2CS(=O)(=O)CC2S1 (stereo not drawn)	Rin1 Abl inh 22.4 | Rin1 Abl conf 26.4 | GFP quench-1 inactive | GFP quench dose inactive
CC(=O)N[C@@H]1CC[C@@H](CC(=O)NCc2ccc(Cl)cc2)O[C@H]1CO	none (no result: AI-2 QS mod, sPLA2-III inh, Rin1 Abl inh)
CC1Cc2nc(SCC(=O)NCC3CCCO3)n(-c3ccccc3)c(=O)c2S1 (stereo not drawn)	none (no result: AI-2 QS mod, ARNT-TACC3 inh)
O=C(NCC(F)(F)F)[C@H]1[C@H](CO)[C@H]2Cn3c(ccc(-c4cccnc4)c3=O)[C@@H]1N2Cc1ccccc1	none (no result: AI-2 QS mod, sPLA2-III inh, Rin1 Abl inh)
Cc1ccc(C(=O)N[C@H](C(=O)Nc2cc(Cl)cc(Cl)c2)C(C)C)cc1	Rin1 Abl inh 5.8 | Rin1 Abl conf inactive | GFP quench-1 inactive
O=C(C1=COCCO1)N(Cc1nnc(-c2ccc(Cl)cc2)o1)C1CC1	none
Cc1ccc(OCCCNC2CCCC2)cc1	none
O=C(O)c1ccc(-c2ncc[nH]2)cc1	Rin1 Abl inh 9.3 | Rin1 Abl conf inactive | GFP quench-1 inactive
CCOC(=O)CC1ON(C)C(=O)N1c1ccc(Cl)cc1Cl (stereo not drawn)	Rin1 Abl inh 7.0 | Rin1 Abl conf inactive | GFP quench-1 inactive
CC[C@]12c3[nH]c4cc(-c5ccco5)ccc4c3CCN1C(=O)[C@@H](CC(=O)NCC13CC4CC(CC(C4)C1)C3)C[C@@H]2C(=O)N1CCN(C(=O)c2ccco2)CC1	none (no result: AI-2 QS mod)
Cc1ccc(-c2cc(C(=O)NN=Cc3ccc(F)cc3)[nH]n2)cc1C	none (no result: AI-2 QS mod, ARNT-TACC3 inh, Rin1 Abl inh)
COc1ccc(C(c2oc(CO)cc(=O)c2O)c2oc(CO)cc(=O)c2O)cc1	Rin1 Abl inh 16 | Rin1 Abl conf 11 | GFP quench-1 inactive
CCCCn1c(SCC2CCCO2)nc2cc(S(N)(=O)=O)ccc21 (stereo not drawn)	Rin1 Abl inh 5.9 | Rin1 Abl conf inactive | GFP quench-1 inactive
Cc1cc(=O)n(C2CCS(=O)(=O)C2)[nH]1 (stereo not drawn)	Rin1 Abl inh 11.7 (no result: ARNT-TACC3 inh) | Rin1 Abl conf inactive | GFP quench-1 inactive
COc1ccc(C(c2oc(CO)cc(=O)c2O)c2oc(CO)cc(=O)c2O)cc1OC	none
Cc1ccc(S(=O)(=O)Nc2ccc3c(c2)C(=O)N([C@H](C)CO)C[C@@H](C)[C@H](CN(C)C(=O)Nc2c(C)noc2C)O3)cc1	none (no result: AI-2 QS mod, sPLA2-III inh, Rin1 Abl inh)
Cc1cc(C(=O)NNC(=O)c2cccc(C(F)(F)F)c2)no1	none
Cc1ccc(C)c(OCCCNC2CCCC2)c1C	Rin1 Abl inh 13.3 (no result: ARNT-TACC3 inh) | Rin1 Abl conf inactive | GFP quench-1 inactive
CCCC(CCC)C(=O)Oc1cc(C)[nH]c(=O)c1[N+](=O)[O-]	none
COc1ccc(/C=C/CN2CCC(Oc3ccc(C(=O)N4CCCCC4)cc3)CC2)cc1	Rin1 Abl inh 7.2 | Rin1 Abl conf inactive | GFP quench-1 inactive
COc1ccc(-c2nnc(SCc3cccc(C#N)c3)o2)cc1	none
CCNC(=O)Nc1ccc2c(c1)C(=O)N(C)[C@@H]1CC[C@@H](CC(=O)NCc3ccc(F)cc3)O[C@@H]1CO2	none (no result: AI-2 QS mod, sPLA2-III inh, Rin1 Abl inh)
Cc1c(F)cccc1NC(=O)CCCCCC1NC(=O)NC1C (stereo not drawn)	Rin1 Abl inh 86 | Rin1 Abl conf 98 | GFP quench-1 inactive | GFP quench dose inactive
CCC(=O)Nc1ccc2c(c1)C(=O)N(C)C[C@@H](OC)[C@@H](C)CN(C(=O)C1CCC1)[C@@H](C)CO2	none (no result: AI-2 QS mod, sPLA2-III inh, Rin1 Abl inh)
Cc1cccc(NC(=O)NCc2ccc3c(c2)cc(C)n3C)c1	Rin1 Abl inh 7.8 | Rin1 Abl conf inactive | GFP quench-1 inactive
CCOC(=O)C(C)Sc1nnc2c3ccccc3n(C)c2n1 (stereo not drawn)	none
COc1ccc(C(C(=O)NC2CCCCC2)N(C(=O)c2snc(C(N)=O)c2N)c2ccc(OC)cc2OC)cc1 (stereo not drawn)	Rin1 Abl inh 18.3 (no result: ARNT-TACC3 inh) | Rin1 Abl conf 14.8 | GFP quench-1 inactive
O=C(NCCc1ccc(Cl)cc1)C1CC(=O)N(C2CCCC2)C1 (stereo not drawn)	Rin1 Abl inh 15.3 | Rin1 Abl conf inactive | GFP quench-1 inactive
CCCCCCSc1ccc([C@@H]2[C@H]3C(=O)N(C)C(=O)[C@H]3[C@]3(C(=O)OC)CCCCN23)cc1	Rin1 Abl inh 10 (no result: ARNT-TACC3 inh) | Rin1 Abl conf inactive | GFP quench-1 inactive
CNC(=O)COc1ncnc2sccc12	none (no result: AI-2 QS mod)
CSc1nc(-c2ccc(Cl)cc2)nc(N)c1C#N	none (no result: ARNT-TACC3 inh)
O=C(CCSc1nnc(-c2ccc(O)cc2)o1)N1CCOCC1	Rin1 Abl inh 14.9 | Rin1 Abl conf 16.4 | GFP quench-1 inactive
C[C@@H]1CN([C@@H](C)CO)C(=O)Cc2cc(NC(=O)Cc3ccccc3)ccc2O[C@H]1CN(C)S(=O)(=O)c1ccc(Cl)cc1	none (no result: AI-2 QS mod, sPLA2-III inh, Rin1 Abl inh)
CC1CCCN(C(=O)C2CCN(S(=O)(=O)c3ccc4c(c3)CC(C)N4C(=O)C3CC3)CC2)C1 (stereo not drawn)	Rin1 Abl inh 15.0 | Rin1 Abl conf inactive | GFP quench-1 inactive
COC(=O)c1cc(O)c(O)c(O)c1	Rin1 Abl inh 18 | Rin1 Abl conf 17 | GFP quench-1 inactive
CN(C(=O)c1ccc(NC(=O)Cc2ccc(NC(=O)C3CCN(C(=O)C4CCC4)CC3)cc2)cc1)C1CCCC1	none (no result: AI-2 QS mod)
NS(=O)(=O)c1ccc(N/N=C/c2ccc(O)c(O)c2O)c([N+](=O)[O-])c1	Rin1 Abl inh 40.0 (no result: AI-2 QS mod) | Rin1 Abl conf 45.5 | GFP quench-1 30.0
